Source: PubChem BioAssay (NCI)
About 83,000 compounds went through this panel and 20% of them were active in at least one assay; those are over-represented in the sample as a whole.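 The test compound was applied at a single concentration to cells in 96-well plates for 48 hours, and percent growth was recorded.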 Calls of active or inactive are those of the source. How the source made its calls: active means growth percent below 10; inactive means the rest.

What follows are compounds tested on MOLT-4 leukemia (assay: NCI-60 one-dose screen, 48 h (100 = growth as untreated, 0 = no growth, -100 = all killed)). Details: 10 µM unless noted.

| Compound | growth |
| --- | --- |
| NS(=O)(=O)c1ccc(Nc2nc(N/N=C/c3c[nH]c4ccccc34)nc(Nc3ccccc3)n2)cc1 | 19.9% (inactive) |
| CCc1cccc2c3c(sc12)C(c1ccc(OC)cc1)C(C#N)=C(/N=C/c1ccc(Cl)cc1)O3 (stereo not drawn) | 22.5% (inactive) |
| Cn1ccnc1C(=O)/C=C/c1ccc(CNC(=O)c2ccc(F)cc2)cc1 | 9.84% (active) |
| N#Cc1cccc(NC(=O)c2cc(-c3ccc(F)cc3F)ccc2O)c1 | 6.28% (active) |
| O=S(=O)(NCCCNc1nccc(-c2[nH]c(-c3ccccc3)nc2-c2ccc(Cl)c(O)c2)n1)c1cccc2ccccc12 | 18.7% (inactive) |
| CC1(C)[C@@H](O)CC[C@]2(C)[C@H]3CC[C@@H]4[C@H]5[C@H](C(=O)/C=C\c6ccncc6)CC[C@]5(O)CC[C@@]4(C)[C@]3(C)CC[C@@H]12 | 27.9% (inactive) |
| CS(=O)(=O)Nc1cc(-c2ccc3ncc(C#N)c(N[C@H](CO)c4ccccc4)c3c2)cnc1Cl | 14.7% (inactive) |
| O=C(CSc1nc2ccccc2c(=O)n1-c1ccccc1)Nc1ccc(-c2nc3ccc([N+](=O)[O-])cc3[nH]2)cc1 | 20.4% (inactive) |
| Oc1cccc2ccc(-c3nnc(SCc4ccc(O)c5ncccc45)n3-c3ccccc3)nc12 | 12.2% (inactive) |
| C=CCn1c(SCC(=O)Nc2ccc(C(=O)/C=C/c3ccc(C)cc3)cc2)nnc1-c1c[nH]c2ccccc12 | 60.7% (inactive) |
| C[C@@H](Nc1c(C#N)cnc2ccc(-c3cnc(Cl)c(NS(C)(=O)=O)c3)cc12)c1ccccc1 | -35.6% (active) |
| CCN(CC)c1ccc(NC2=C(Cl)C(=O)c3nc(C)ccc3C2=O)cc1 | 0.296% (active) |
| C#Cc1nc(C(=O)NCCC(=O)Nc2ccc(NC(=O)c3ccc(/C=C/C(=O)c4nccn4C)cc3)cc2)cs1 | 19.9% (inactive) |
| CCN(CC)CCn1c2ccc(O)cc2c2sc3cc(OC)ccc3c(=O)c21 | 5.44% (active) |
| CC1(C)CC[C@]2(C(=O)N3CCOCC3)CC[C@]3(C)C(=CC[C@@H]4[C@@]5(C)C/C(=C/c6ccccn6)C(=O)C(C)(C)[C@@H]5CC[C@]43C)[C@@H]2C1 | 25% (inactive) |
| Cc1nc(-c2ccccc2O)ccc1C(=O)N=Nc1c(O)[nH]c2ccc(Br)cc12 | 102% (inactive) |
| O=C(CCn1c[n+](CC(=O)c2ccc(-c3ccccc3)cc2)c2ccccc21)Nc1cccc2cccnc12 | 47.9% (inactive) |

| Compound | growth |
| --- | --- |
| COC(=O)c1[nH]nc2c1C1(C(=O)c3cccc4cccc1c34)C(C#N)=C(N)O2 (stereo not drawn) | 111% (inactive) |
| N=c1c2cc(-c3ccccc3)oc2ncn1/N=C/c1ccc(Cl)cc1 | 88.2% (inactive) |
| Cc1ccc(-n2c(/C=C3\C(=O)Nc4ccccc43)ccc2CO)cc1 | 43.8% (inactive) |
| CC(=O)N(C)C1CCc2c(sc(NC(=O)c3ccc(C(C)(C)C)cc3)c2C(N)=O)C1 (stereo not drawn) | 75.2% (inactive) |
| CC1(C)[C@@H](O)CC[C@]2(C)[C@H]3CC[C@@H]4[C@H]5[C@H](C(=O)/C=C\c6ccc([N+](=O)[O-])cc6)CC[C@]5(O)CC[C@@]4(C)[C@]3(C)CC[C@@H]12 | 22.9% (inactive) |
| Cc1ccc(NC(=O)CNc2cc(C(N)=O)cc(F)c2C)c(Cl)c1 | 90.5% (inactive) |
| COc1ccc(N2CCN(C3=C(Cl)C(=O)C(C)=C(C)C3=O)CC2)cc1 | 53.7% (inactive) |
| CN1CCN(c2ccc(/C=N/Nc3nc4ccccc4c(=O)n3-c3ccccc3)cc2)CC1 | 104% (inactive) |
| COc1cc(-c2nc3sccn3c2-c2ccnc(S(C)(=O)=O)n2)ccc1F | 83.5% (inactive) |
| Cc1ccc2c(c1)Oc1nc(N)c(C#N)c(N)c1C2Sc1ccc(F)cc1 (stereo not drawn) | -16.6% (active) |
| CCCn1cnc2c(c1=N)C(c1ccc(F)cc1)c1sc3c(C)cccc3c1O2 (stereo not drawn) | 40% (inactive) |
| COc1ccc(Cn2cc3c(c2-c2cc(OC)c(OC)c(OC)c2)CCc2c(CN4CCCC4)noc2-3)cc1 | 18.3% (inactive) |
| CC1=N[C@@H]2CN(C(=O)OC(C)(C)C)C[C@@H]2n2c1cc1ccccc1c2=O | 106% (inactive) |
| COc1cc(OC)cc(C(=O)Nc2cccc(C#Cc3cccc4[nH]nc(N)c34)c2)c1 | 20.5% (inactive) |
| COc1ccccc1-n1cc(C#N)c(N)c1C(=O)c1ccc(Br)cc1 | 61.4% (inactive) |
| CS(=O)(=O)Nc1cc(-c2ccc3ncc(C#N)c(NCc4cccc(F)c4)c3c2)cnc1Cl | -10.6% (active) |
